Our source for the growth inhibition values is PubChem BioAssay (NCI).

About 79,000 compounds went through this panel and 15% of them were active in at least one assay; those are over-represented in the sample as a whole. A number with no mark means an inactive call. The source made the active and inactive calls. Cut-off read from the data, not from the text of the source: active = growth inhibition above about 70%; inactive = the rest.

Experiment [1] in a line: NCI Yeast Anticancer Drug Screen. Data for the rad50 strain (AID 155).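 Note: 0% = growth of vehicle-only cultures of the same strain.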 To be noted: S. cerevisiae rad50 strain growth inhibition, stronger effect = higher value. The procedure, abridged:
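Genetically altered yeast (DNA repair pathway); compound treatment; growth inhibition vs vehicle ctrl.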

Experiment [2] can be described thus: NCI Yeast Anticancer Drug Screen. Data for the mec2-1 strain (AID 157). To be noted: S. cerevisiae mec2-1 strain, stronger effect = higher value. The gist of the method:
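mec2-1 yeast strain, carrying an alteration in DNA damage repair or cell cycle control, was exposed to compounds; growth inhibition was measured relative to vehicle-treated controls.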

The nature of experiment [3]: NCI Yeast Anticancer Drug Screen. Data for the sgs1 mgt1 strain (AID 161).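 Note: 0% = growth of cultures given vehicle only.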 To be noted: S. cerevisiae sgs1 mgt1 strain, stronger effect = higher value. The gist of the method: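 Percent growth inhibition was derived by comparing compound-exposed mutant yeast with vehicle-exposed cultures. The strain carries alterations in DNA damage repair.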
Experiment [4] can be described thus: NCI Yeast Anticancer Drug Screen. Data for the cln2 rad14 strain (AID 165).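 Note: 0% = growth equal to vehicle treated cultures.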 As to conditions: S. cerevisiae cln2 rad14 strain, stronger effect = higher value. The gist of the method: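 Yeast carrying cln2 and rad14 alterations (cell cycle control and DNA damage repair) were exposed to compounds. Growth inhibition was measured against vehicle-treated controls.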
Experiment [5] in a line: NCI Yeast Anticancer Drug Screen. Data for the bub3 strain (AID 167). As to conditions: S. cerevisiae bub3 mutant strain, stronger effect = higher value. The gist of the method:
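Yeast carrying a defined mutation is treated with each compound, and growth is compared with that of vehicle-exposed cells to give inhibition.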

A short description of experiment [6]: NCI Yeast Anticancer Drug Screen. Data for the mlh1 rad18 strain (AID 175). To be noted: S. cerevisiae mlh1 rad18 strain growth inhibition, stronger effect = higher value. The gist of the method:
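Growth inhibition of the yeast strain was measured after compound exposure and expressed relative to vehicle-treated controls. The strain carries defined defects in DNA damage repair.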

Setting [7] is: at 5.0 µM (retest, dose inferred, filed as 0.5).
[8] abbreviates: at 50.0 µM (retest, dose inferred, filed as 5.0).

On to `O=C1Nc2ccccc2/C1=C/c1ccc(Cl)c(Cl)c1`, for which the growth inhibition is -1% in experiment [1] (setting [7]); 71% (active) in experiment [1] (setting [8]); 78.3% (active) in experiment [1] (at 50.0 µM); -8% in experiment [2] (setting [7]); 89% (active) in experiment [2] (setting [8]); 80.3% (active) in experiment [2] (at 50.0 µM). For the same compound, the growth inhibition is -4% in experiment [3] (setting [7]); 73% (active) in experiment [3] (setting [8]); 65.5% in experiment [3] (at 50.0 µM); 20% in experiment [4] (setting [7]); 94% (active) in experiment [4] (setting [8]); 74.1% (active) in experiment [4] (at 50.0 µM). The growth inhibition in experiment [5] (setting [7]) is -10%; in experiment [5] (setting [8]), 94% (active); in experiment [5] (at 50.0 µM), 74.7% (active); in experiment [6] (setting [7]), 5%; in experiment [6] (setting [8]), 89% (active); in experiment [6] (at 50.0 µM) it was 78% (active).
As to `COc1ccc(C(C#N)=C2C=CC(=NOC(=O)Nc3ccccc3)C=C2)cc1`, the growth inhibition was 41% in experiment [1] (setting [7]); 82% (active) in experiment [1] (setting [8]); 88.4% (active) in experiment [1] (at 50.0 µM); 28% in experiment [2] (setting [7]); 92% (active) in experiment [2] (setting [8]); 93.1% (active) in experiment [2] (at 50.0 µM). Moreover, the growth inhibition is 68% in experiment [3] (setting [7]); 96% (active) in experiment [3] (setting [8]); 94.8% (active) in experiment [3] (at 50.0 µM); 4% in experiment [4] (setting [7]); 91% (active) in experiment [4] (setting [8]); -1.4% in experiment [4] (at 50.0 µM). Further, the growth inhibition is 12% in experiment [5] (setting [7]); 37% in experiment [5] (setting [8]); 69.1% in experiment [5] (at 50.0 µM); 33% in experiment [6] (setting [7]); 91% (active) in experiment [6] (setting [8]); 96.3% (active) in experiment [6] (at 50.0 µM).
Take `CCCCCCCCCCCCCCCCN(CC)CC`: the growth inhibition in experiment [1] (setting [7]) was 99% (active); in experiment [1] (setting [8]), 99% (active); in experiment [1] (at 50.0 µM) it was 99.6% (active); in experiment [2] (setting [7]), 99% (active); in experiment [2] (setting [8]) it was 99% (active); in experiment [2] (at 50.0 µM) it was 99.7% (active). Also, the growth inhibition in experiment [3] (setting [7]) was 99% (active); in experiment [3] (setting [8]) it was 100% (active); in experiment [3] (at 50.0 µM), 99.4% (active); in experiment [4] (setting [7]) it was 97% (active); in experiment [4] (setting [8]), 99% (active); in experiment [4] (at 50.0 µM), 99.3% (active). The growth inhibition in experiment [5] (setting [7]) was 98% (active); in experiment [5] (setting [8]) it was 99% (active); in experiment [5] (at 50.0 µM), 99.7% (active); in experiment [6] (setting [7]) it was 99% (active); in experiment [6] (setting [8]), 99% (active); in experiment [6] (at 50.0 µM), 99.6% (active).
With `COc1ccc2nc3cc(Cl)ccc3c(NCCNCCCNC(=O)c3cc(-c4ccccc4)nc4ccccc34)c2c1`, the growth inhibition in experiment [1] (setting [7]) is -14%; in experiment [1] (setting [8]), 98% (active); in experiment [1] (at 50.0 µM), 96.3% (active); in experiment [2] (setting [7]), -1%; in experiment [2] (setting [8]), 87% (active); in experiment [2] (at 50.0 µM), 93.9% (active). Moreover, the growth inhibition in experiment [3] (setting [7]) was -5%; in experiment [3] (setting [8]), 69%; in experiment [3] (at 50.0 µM), 95.2% (active); in experiment [4] (setting [7]) it was 30%; in experiment [4] (setting [8]), 98% (active); in experiment [4] (at 50.0 µM) it was 97.5% (active). Also, the growth inhibition in experiment [5] (setting [7]) was -15%; in experiment [5] (setting [8]), 97% (active); in experiment [5] (at 50.0 µM) it was 94.2% (active); in experiment [6] (setting [7]) it was -11%; in experiment [6] (setting [8]), 98% (active); in experiment [6] (at 50.0 µM), 98.2% (active).
Regarding `CC1OC2CC(=O)OC2C2=C1C(=O)c1c(O)cccc1C2=O` (configuration not stated), the growth inhibition in experiment [1] (setting [7]) was 99% (active); in experiment [1] (setting [8]), 99% (active); in experiment [1] (at 50.0 µM), 91.8% (active); in experiment [2] (setting [7]) it was 100% (active); in experiment [2] (setting [8]), 99% (active); in experiment [2] (at 50.0 µM) it was 93% (active). For the same compound, the growth inhibition in experiment [3] (setting [7]) is 99% (active); in experiment [3] (setting [8]), 99% (active); in experiment [3] (at 50.0 µM), 92.6% (active); in experiment [4] (setting [7]), 99% (active); in experiment [4] (setting [8]) it was 99% (active); in experiment [4] (at 50.0 µM), 91.4% (active). Also, the growth inhibition in experiment [5] (setting [7]) is 99% (active); in experiment [5] (setting [8]) it was 99% (active); in experiment [5] (at 50.0 µM), 91.4% (active); in experiment [6] (setting [7]), 99% (active); in experiment [6] (setting [8]), 99% (active); in experiment [6] (at 50.0 µM) it was 91.7% (active).
For `O=C(CCN(Cc1ccccc1)Cc1ccccc1)c1ccc2ccccc2c1`, the growth inhibition in experiment [1] (setting [7]) was 30%; in experiment [1] (setting [8]) it was 55%; in experiment [1] (at 50.0 µM) it was 76.2% (active); in experiment [2] (setting [7]) it was 28%; in experiment [2] (setting [8]), 58%; in experiment [2] (at 50.0 µM), 55.6%. The growth inhibition in experiment [3] (setting [7]) is 59%; in experiment [3] (setting [8]) it was 89% (active); in experiment [3] (at 50.0 µM), 90.6% (active); in experiment [4] (setting [7]), 33%; in experiment [4] (setting [8]), 61%; in experiment [4] (at 50.0 µM) it was 83.8% (active). Besides, the growth inhibition in experiment [5] (setting [7]) is 45%; in experiment [5] (setting [8]), 69%; in experiment [5] (at 50.0 µM) it was 60.1%; in experiment [6] (setting [7]) it was 35%; in experiment [6] (setting [8]) it was 68%; in experiment [6] (at 50.0 µM), 81.4% (active).
Turning to `O=S=C(c1ccccc1)N(Cc1ccccc1)Cc1ccccc1`, the growth inhibition in experiment [1] (setting [7]) was -1%; in experiment [1] (setting [8]), 94% (active); in experiment [1] (at 50.0 µM), 96% (active); in experiment [2] (setting [7]) it was -1%; in experiment [2] (setting [8]), 95% (active); in experiment [2] (at 50.0 µM), 96.2% (active). In addition, the growth inhibition was 0% in experiment [3] (setting [7]); 98% (active) in experiment [3] (setting [8]); 96.7% (active) in experiment [3] (at 50.0 µM); 10% in experiment [4] (setting [7]); 90% (active) in experiment [4] (setting [8]); 69.7% in experiment [4] (at 50.0 µM). Also, the growth inhibition in experiment [5] (setting [7]) is 22%; in experiment [5] (setting [8]) it was 93% (active); in experiment [5] (at 50.0 µM), 96.8% (active); in experiment [6] (setting [7]) it was 1%; in experiment [6] (setting [8]), 95% (active); in experiment [6] (at 50.0 µM), 94.2% (active).
For `CN(C)CCOc1ccc2c(c1)C(=O)/C(=C\c1ncc([N+](=O)[O-])n1C)C2`, the growth inhibition in experiment [1] (setting [7]) is 31%; in experiment [1] (setting [8]), 73% (active); in experiment [1] (at 50.0 µM), 54.1%; in experiment [2] (setting [7]), 21%; in experiment [2] (setting [8]) it was 89% (active); in experiment [2] (at 50.0 µM), 80.3% (active). Also, the growth inhibition in experiment [3] (setting [7]) was 21%; in experiment [3] (setting [8]), 67%; in experiment [3] (at 50.0 µM) it was 77.4% (active); in experiment [4] (setting [7]), 22%; in experiment [4] (setting [8]), 46%; in experiment [4] (at 50.0 µM) it was 59%. Further, the growth inhibition in experiment [5] (setting [7]) was 21%; in experiment [5] (setting [8]) it was 95% (active); in experiment [5] (at 50.0 µM) it was 34.8%; in experiment [6] (setting [7]), 50%; in experiment [6] (setting [8]) it was 78% (active); in experiment [6] (at 50.0 µM) it was 80.8% (active).
For `O=C(N/C(=C\c1ccccc1Cl)c1nc2ccccc2s1)c1ccccc1`, the growth inhibition in experiment [1] (setting [7]) was 20%; in experiment [1] (setting [8]), 99% (active); in experiment [1] (at 50.0 µM), 99% (active); in experiment [2] (setting [7]) it was 13%; in experiment [2] (setting [8]) it was 99% (active); in experiment [2] (at 50.0 µM), 99.2% (active). The growth inhibition in experiment [3] (setting [7]) is 54%; in experiment [3] (setting [8]) it was 99% (active); in experiment [3] (at 50.0 µM) it was 99.2% (active); in experiment [4] (setting [7]), 11%; in experiment [4] (setting [8]), 99% (active); in experiment [4] (at 50.0 µM), 99% (active). In addition, the growth inhibition in experiment [5] (setting [7]) is 30%; in experiment [5] (setting [8]), 99% (active); in experiment [5] (at 50.0 µM), 98.8% (active); in experiment [6] (setting [7]), 20%; in experiment [6] (setting [8]) it was 99% (active); in experiment [6] (at 50.0 µM), 99.1% (active).
